# PubChem BioAssay (NCATS)
# Inconclusive results are not listed. Where a call stands in place of a potency, no number is given. Calls of active or inactive are those of the source. Unless noted, calls follow the shape of the dose curve; as a rule, active = well fitted curve in the direction sought with a large enough effect; inconclusive = small, poorly fitted or top-dose-only effect, or another doubt; inactive = no such curve, though single readings can be large; an effect the other way counts as inactive or inconclusive.
# Assays:
# [1] = target: Ubiquitin carboxyl-terminal hydrolase 1 (Homo sapiens) (UniProt O94782); assay: Inhibitors of USP1/UAF1: Pilot qHTS (AID 504865);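 also: rhodamine fluorescence freed from ubiquitin-rhodamine substrate followed over time; top concentration of the series differs between compounds; nearly all actives have a fitted effect of over 35% in size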
# Outline: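 1nM USP1/UAF1 + cpd, 15 min RT; start w/ Ub-Rho 150nM final; kinetic FL 480/540 nm, 6 reads q60 s. Buffer 50mM HEPES pH 7.8, 0.5mM EDTA, 1mM TCEP, 0.01% Tween-20, 0.1 mg/ml BSA.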
# [2] = target: DNA dC->dU-editing enzyme APOBEC-3G (Homo sapiens) (UniProt Q9HC16); assay: qHTS for inhibitors of Vif-A3G interactions: Validation (AID 588379)
# Outline: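 Yellow fluorescence (Ex 488, Em 500-530) of Vif-coexpressing HeLa A3G-eYFP cells, scanned by Acumen cytometer, reports blocked A3G degradation. Cells plated at 700/well overnight at 37 deg C before compound addition, then a further overnight compound incubation at 37 deg C.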
# [3] = target: Estrogen receptor (Homo sapiens) (UniProt P03372); assay: qHTS assay for small molecule antagonists of estrogen receptor alpha signaling (AID 588513; active = well fitted curve in the direction sought with a large enough effect in the signal ratio, with a control signal flat, not every such curve was filed as active; the % refers to the signal ratio; also: potency is read from the fitted curve at half-maximal effect)
# Outline: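 Beta-lactamase reporter, antagonist mode, HEK 293 GripTite cells; 0.5nM E2 stimulus, 18 h, 37 C; CCF4 dye 2 h RT; fluorescence. IC50 and efficacy from Hill fits, normalized to E2 and DMSO.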
# [4] = target: Peptidyl-prolyl cis-trans isomerase NIMA-interacting 1 (Homo sapiens) (UniProt Q13526); assay: qHTS Validation Assay to Find Inhibitors of Pin1 (AID 504536; active = well fitted inhibition curve with a large enough effect in the polarisation, with a control signal flat, not every such curve was filed as active; the % refers to the polarisation)
# Outline: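 Fluorescence polarization competition: compounds (titration) displace HiFluor-488-labeled Pin1-1b peptide from Pin1 (0.3 uM final) in pH 7.5 HEPES buffer with DTT, 10 min at room temperature; %Activity normalized to no-enzyme wells, curves fitted.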
# [5] = target: Phosphoglycerate kinase, glycosomal (Trypanosoma brucei brucei) (UniProt P07378); assay: qHTS Validation Assay to Find Inhibitors of Phosphoglycerate Kinase (AID 504547)
# Outline: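 Luminescence end-point (Kinase-Glo Plus, 10 min) after a 60 min room-temperature coupled reaction. GAPDH at 100nM final supplies 1,3-BPG to PGK. Buffer: 100mM TEA pH 7.6, 5mM MgCl2, 0.01% Tween-20. Wells lacking PGK served as controls.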
# [6] = target: phosphoglycerate mutase (Leishmania major) (UniProt Q4Q090); assay: qHTS Validation Assay to Find Inhibitors of Phosphoglycerate Mutase (AID 504548);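 also: end-point luminescence from Kinase-GloPlus after the PGAM reaction; series mostly up to about 58 µM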
# Outline: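 Inhibition of L. major PGAM was assessed by Kinase-GloPlus luminescence following a 45-minute room-temperature reaction with enzyme at 1.25nM final.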
# [7] = qHTS for Inhibitors of ATXN expression: Validation of Cytotoxic Assay (AID 588349)
# Outline: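 Cytotoxicity counter-screen: ATP-based luminescent viability (CellTiter Glo) after 72 hr exposure of HEK293 cells to a compound titration at 37 degrees C.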
# [8] = qHTS for Inhibitors of ATXN expression: Validation (AID 588378); also: series mostly up to about 57 µM; nearly all actives have a fitted effect of over 75% in size
# Outline: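 Cells: HEK293-ATXN2-FFLuc, phenol-red free DMEM, 2 h attachment. Compound pin-transfer, 24 h, 37 degrees C, 5% CO2. CellTiter-Fluor 30 min, Ex405/Em525; Bright-Glo 5 min, luminescence 2 s exposure.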
# [9] = target: Estrogen receptor (Homo sapiens) (UniProt P03372); assay: qHTS assay for small molecule agonists of estrogen receptor alpha signaling (AID 588514; calls by dose curve; also: nearly all actives have a fitted effect of over 70% in size)
# Outline: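 EC50 and efficacy came from Hill fits of beta-lactamase reporter signal (CCF4 dye, 2 h at room temperature) scaled between DMSO and 20 nM 17-beta-estradiol. Agonist mode: HEK293 ER-alpha-UAS-bla cells in charcoal/dextran-stripped serum medium, 18 h compound exposure at 37 C.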
# [10] = Validation screen for small molecules that induce DNA re-replication in SW480 colon adenocarcinoma cells (AID 504364)
# Outline: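 Image-based DNA content read-out: Hoechst stain 40 min, total nuclear fluorescence intensity (ex 405 nm, em 500-530 nm) after 48 h compound exposure of 250 SW480 cells/well at 37 C, 5% CO2, versus DMSO vehicle.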
# Sequence of Ubiquitin carboxyl-terminal hydrolase 1 (Homo sapiens) (O94782 whole entry, looked up): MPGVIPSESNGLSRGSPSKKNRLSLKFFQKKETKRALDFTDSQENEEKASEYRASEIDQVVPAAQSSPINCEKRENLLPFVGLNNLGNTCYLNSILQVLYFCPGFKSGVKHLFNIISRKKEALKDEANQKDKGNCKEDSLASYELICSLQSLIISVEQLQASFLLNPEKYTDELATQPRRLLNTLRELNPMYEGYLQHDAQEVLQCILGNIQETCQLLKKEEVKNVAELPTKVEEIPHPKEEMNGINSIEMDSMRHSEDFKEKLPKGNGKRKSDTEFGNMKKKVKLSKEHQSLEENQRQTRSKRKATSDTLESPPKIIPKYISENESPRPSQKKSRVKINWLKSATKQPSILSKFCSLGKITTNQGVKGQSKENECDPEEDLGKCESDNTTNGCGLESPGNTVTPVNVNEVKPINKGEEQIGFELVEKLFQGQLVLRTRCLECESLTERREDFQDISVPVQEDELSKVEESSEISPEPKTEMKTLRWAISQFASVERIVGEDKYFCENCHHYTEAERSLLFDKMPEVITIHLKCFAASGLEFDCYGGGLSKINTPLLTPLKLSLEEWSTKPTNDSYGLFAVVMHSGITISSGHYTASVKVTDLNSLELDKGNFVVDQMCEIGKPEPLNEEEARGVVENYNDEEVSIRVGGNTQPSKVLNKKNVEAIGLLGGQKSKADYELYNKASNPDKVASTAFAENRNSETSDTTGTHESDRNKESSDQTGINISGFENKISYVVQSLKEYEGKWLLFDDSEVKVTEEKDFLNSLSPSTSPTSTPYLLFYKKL
# Sequence of Peptidyl-prolyl cis-trans isomerase NIMA-interacting 1 (Homo sapiens) (Q13526 whole entry, looked up): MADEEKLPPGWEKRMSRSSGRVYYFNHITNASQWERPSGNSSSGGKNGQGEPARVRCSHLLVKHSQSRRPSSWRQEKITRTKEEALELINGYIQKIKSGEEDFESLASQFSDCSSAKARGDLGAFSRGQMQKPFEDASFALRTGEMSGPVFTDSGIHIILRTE
# Sequence of Phosphoglycerate kinase, glycosomal (Trypanosoma brucei brucei) (P07378 whole entry, looked up): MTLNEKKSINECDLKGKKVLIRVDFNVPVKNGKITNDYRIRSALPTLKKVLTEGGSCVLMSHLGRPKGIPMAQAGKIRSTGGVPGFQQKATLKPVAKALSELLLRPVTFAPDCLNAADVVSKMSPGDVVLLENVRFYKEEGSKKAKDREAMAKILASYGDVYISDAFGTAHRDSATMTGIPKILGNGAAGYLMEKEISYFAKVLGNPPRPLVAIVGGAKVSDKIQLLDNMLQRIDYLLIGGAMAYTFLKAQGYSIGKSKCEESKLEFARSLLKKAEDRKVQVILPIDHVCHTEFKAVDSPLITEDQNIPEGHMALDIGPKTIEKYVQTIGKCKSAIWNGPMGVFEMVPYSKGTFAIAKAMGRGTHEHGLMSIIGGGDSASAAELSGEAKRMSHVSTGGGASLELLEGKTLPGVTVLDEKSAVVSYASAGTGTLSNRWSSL
# Sequence of phosphoglycerate mutase (Leishmania major) (Q4Q090 1-553): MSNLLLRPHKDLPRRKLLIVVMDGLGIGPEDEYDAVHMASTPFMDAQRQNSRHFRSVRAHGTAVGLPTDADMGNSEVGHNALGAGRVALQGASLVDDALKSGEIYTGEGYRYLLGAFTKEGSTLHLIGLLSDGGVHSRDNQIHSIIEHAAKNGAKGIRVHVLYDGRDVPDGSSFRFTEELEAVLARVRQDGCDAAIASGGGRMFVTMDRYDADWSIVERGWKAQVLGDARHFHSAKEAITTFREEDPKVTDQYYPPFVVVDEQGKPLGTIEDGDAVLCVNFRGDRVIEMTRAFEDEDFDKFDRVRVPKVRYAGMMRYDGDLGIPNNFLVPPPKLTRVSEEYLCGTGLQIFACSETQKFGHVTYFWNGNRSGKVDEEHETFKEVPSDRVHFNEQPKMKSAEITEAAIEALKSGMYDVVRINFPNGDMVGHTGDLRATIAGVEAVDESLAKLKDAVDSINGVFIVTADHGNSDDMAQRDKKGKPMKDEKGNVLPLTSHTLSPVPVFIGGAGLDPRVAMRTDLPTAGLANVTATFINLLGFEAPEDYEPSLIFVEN
# Sequence of Estrogen receptor (Homo sapiens) (P03372 whole entry, looked up): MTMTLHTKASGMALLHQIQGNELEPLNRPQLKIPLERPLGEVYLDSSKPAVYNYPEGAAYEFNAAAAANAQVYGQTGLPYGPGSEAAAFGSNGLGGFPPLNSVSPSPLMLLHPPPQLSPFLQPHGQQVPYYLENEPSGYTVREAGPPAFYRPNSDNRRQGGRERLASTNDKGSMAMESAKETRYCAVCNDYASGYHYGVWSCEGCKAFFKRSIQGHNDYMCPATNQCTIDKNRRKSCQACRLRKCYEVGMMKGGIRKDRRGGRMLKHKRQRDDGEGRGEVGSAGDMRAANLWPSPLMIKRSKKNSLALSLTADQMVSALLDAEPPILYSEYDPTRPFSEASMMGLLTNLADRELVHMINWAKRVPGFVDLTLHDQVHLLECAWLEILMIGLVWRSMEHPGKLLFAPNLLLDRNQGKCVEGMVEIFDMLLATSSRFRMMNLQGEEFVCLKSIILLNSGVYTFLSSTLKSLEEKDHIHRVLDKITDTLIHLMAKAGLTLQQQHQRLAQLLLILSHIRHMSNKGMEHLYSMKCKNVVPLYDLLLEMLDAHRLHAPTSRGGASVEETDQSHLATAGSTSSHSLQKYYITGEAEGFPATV
# Sequence of DNA dC->dU-editing enzyme APOBEC-3G (Homo sapiens) (Q9HC16 whole entry, looked up): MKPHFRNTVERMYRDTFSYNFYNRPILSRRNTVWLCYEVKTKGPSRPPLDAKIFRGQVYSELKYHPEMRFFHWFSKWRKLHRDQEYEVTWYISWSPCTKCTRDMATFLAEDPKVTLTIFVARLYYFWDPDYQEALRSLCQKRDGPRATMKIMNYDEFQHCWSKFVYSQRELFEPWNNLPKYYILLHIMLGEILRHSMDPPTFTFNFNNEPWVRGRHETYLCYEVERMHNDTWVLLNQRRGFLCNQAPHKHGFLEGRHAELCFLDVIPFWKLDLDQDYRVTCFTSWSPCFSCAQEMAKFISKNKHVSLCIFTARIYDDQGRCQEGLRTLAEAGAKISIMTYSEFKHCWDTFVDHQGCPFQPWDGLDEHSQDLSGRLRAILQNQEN
compound,measurement,setting,value
COc1ccc2c(c1OC)C(=O)OC2[C@H]1c2c(cc3c(c2OC)OCO3)CCN1C (some centres not stated),outcome,[1],inactive
Nc1nc2c(c(=O)[nH]1)N(C=O)[C@H](CNc1ccc(C(=O)N[C@@H](CCC(=O)O)C(=O)O)cc1)CN2,outcome,[1],inactive
Cc1cc(O)c2c(c1)C(=O)c1cccc(O)c1C2=O,outcome,[1],inactive
same,outcome,[2],inactive
same,Potency,[3],inactive
O=c1c(O)c(-c2ccc(O)c(O)c2)oc2cc(O)ccc12,outcome,[2],inactive
Cc1ccc(O)c(C(CCN(C(C)C)C(C)C)c2ccccc2)c1 (configuration not stated),outcome,[1],inactive
COc1cc2ncnc(Nc3cccc(Br)c3)c2cc1OC,outcome,[2],inactive
CN[C@H](CC(C)C)C(=O)N[C@H]1C(=O)N[C@@H](CC(N)=O)C(=O)N[C@@H]2C(=O)N[C@H]3C(=O)N[C@H](C(=O)N[C@H](C(=O)O)c4cc(O)cc(O)c4-c4cc3ccc4O)[C@H](O)c3ccc(c(Cl)c3)Oc3cc2cc(c3O[C@@H]2O[C@H](CO)[C@@H](O)[C@H](O)[C@@H]2O[C@H]2C[C@](C)(N)[C@H](O)[C@H](C)O2)Oc2ccc(cc2Cl)[C@H]1O,outcome,[4],inactive
same,outcome,[5],inactive
same,outcome,[6],inactive
same,outcome,[7],inactive
same,outcome,[8],inactive
CN(C)CC[C@H](c1ccc(Cl)cc1)c1ccccn1,outcome,[1],inactive
COc1ccc([C@@H]2CNC(=O)C2)cc1OC1CCCC1,outcome,[1],inactive
same,outcome,[2],inactive
C[C@@]12C(=O)OC(=O)[C@@]1(C)C1CCC2O1,outcome,[1],inactive
OC[C@@H](O)[C@@H](O)[C@H](O)[C@@H](O)CO,Potency,[3],inactive
same,outcome,[9],inactive
CCN1CCN(C(=O)N[C@H](C(=O)N[C@@H]2C(=O)N3C(C(=O)O)=C(CSc4nnnn4C)CS[C@@H]23)c2ccc(O)cc2)C(=O)C1=O,outcome,[1],inactive
O=c1[nH]c(=O)n([C@H]2C[C@@H](O)[C@@H](CO)O2)cc1C=CBr,outcome,[4],inactive
same,outcome,[5],inactive
same,outcome,[6],inactive
same,outcome,[1],inactive
same,outcome,[7],inactive
same,outcome,[8],inactive
CC(C)[C@H](CO)Nc1nc(Nc2cccc(Cl)c2)c2ncn(C(C)C)c2n1,outcome,[2],inactive
COc1ccc2cc([S+]([O-])Cc3ncc(C)c(OC)c3C)nc2c1,outcome,[4],inactive
same,outcome,[5],inactive
same,outcome,[6],inactive
same,outcome,[7],inactive
same,outcome,[8],inactive
CC(C=CC1=C(C)CCCC1(C)C)=CC=CC(C)=CC(=O)Nc1ccc(O)cc1,Potency,[3],31.6 µM [inhibitor] (active)
same,outcome,[9],inactive
O=C(O)C=Cc1ccc(Cn2ccnc2)cc1,outcome,[1],inactive
same,outcome,[2],inactive
N=c1ccn2c(n1)O[C@H]1[C@@H](O)[C@@H](CO)O[C@H]12,outcome,[10],inactive
COc1ccc(C(C)=O)c(O)c1,outcome,[1],inactive
c1coc(CNc2ncnc3nc[nH]c23)c1,outcome,[1],inactive
same,outcome,[2],inactive
CCOC(=O)C1=C(C)NC(=S)NC1c1cccc(O)c1 (configuration not stated),outcome,[1],inactive
same,outcome,[2],inactive
CC(Oc1ccc(O)cc1)(P(=O)(O)O)P(=O)(O)O,outcome,[2],inactive
CN(N=O)C(=O)N[C@H]1C(O)OC(CO)[C@@H](O)[C@H]1O (some centres not stated),outcome,[1],inactive
same,outcome,[2],inactive
COc1cc2c(cc1O)CCC1C2CC[C@@]2(C)C1CC[C@@H]2O (some centres not stated),outcome,[2],inactive
OCC(O)C(O)C(O)CO (configuration not stated),outcome,[1],inactive
